# Laboratory results reported in the supplement of paper PMC3414501.
# Where a name gives a salt, the structure may show the parent alone. A number with no mark means an inactive call.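 Rule for the calls: active = HIS4 sensitivity z-score above 5 vs DMSO controls; inactive = score 5 or below.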
# Test system: S. cerevisiae NKY1551 his4x/his4B, sporulating
# Test: HIS4 meiotic recombination assay sensitivity score (z-score vs DMSO controls); higher = stronger inhibition of sporulation/recombination, active = hit call of the paper
# Conditions: stock concentration (mM, diluted 1:100): 7.3
# Method: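 NIH Clinical Collection compounds were added 1:100 from stock (about 100 µM final) to S. cerevisiae. Growth: average doubling time (AvgG) over 24 h of BY4741 (wild-type) or AD1-9 (drug-efflux-pump deficient) in rich media. HIS4: the his4x/his4B heteroallelic recombination reporter strain (SK1) was sporulated 5 h with compound at 30°C, then colony density was read on -his plates after 48 h. Sensitivity score = (compound − mean of 8 DMSO controls)/SD of DMSO controls. Hit cutoffs are >2 for growth and >5 for sporulation.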
row,SMILES,HIS4 meiotic recombination assay sensitivity score
1,CN1[C@@H]2CC(OC(=O)[C@H](CO)c3ccccc3)C[C@H]1[C@@H]1O[C@@H]12 (stereo not given in full),-0.64

# Same assay, conditions: stock concentration (mM, diluted 1:100): 8.2
row,SMILES,HIS4 meiotic recombination assay sensitivity score
1,COc1ccc2c(c1)[C@]13CCCC[C@@H]1[C@H](C2)N(C)CC3 [Dextromethorphan hydrobromide],5.52 (active)

# Same assay, conditions: stock concentration (mM, diluted 1:100): 9
row,SMILES,HIS4 meiotic recombination assay sensitivity score
1,Cc1ncc2n1-c1ccc(Cl)cc1C(c1ccccc1F)=NC2 [Midazolam hydrochloride],4.65

# Same assay, conditions: stock concentration (mM, diluted 1:100): 9.8
row,SMILES,HIS4 meiotic recombination assay sensitivity score
1,CN1CC[C@]2(c3cccc(O)c3)Cc3nc4ccccc4cc3C[C@H]2C1,0.28

# Same assay, conditions: stock concentration (mM, diluted 1:100): 9.9
row,SMILES,HIS4 meiotic recombination assay sensitivity score
1,CCCCCCCCCOc1ccc2[nH]cc(CCN)c2c1 [5-Nonyloxytryptamine],-2.09

# Same assay, conditions: stock concentration (mM, diluted 1:100): 10
row,SMILES,HIS4 meiotic recombination assay sensitivity score
1,NC1=NC(=O)C(c2ccccc2)O1 (stereo not given) [Pemoline],-0.78
2,CNC(=O)Oc1ccc2c(c1)[C@]1(C)CCN(C)[C@@H]1N2C [Physostigmine],-0.16
3,CN1C(=O)CN=C(c2ccccc2)c2cc(Cl)ccc21 [Diazepam],2.18
4,C[N+]1(C)CCN(c2ccccc2)CC1 [Dimethylphenylpiperazinium Iodide],-0.3
5,CC(C)[C@]12O[C@H]1[C@@H]1O[C@]13[C@]1(O[C@H]1C[C@H]1C4=C(CC[C@@]13C)C(=O)OC4)[C@@H]2O [Triptolide],0.28
6,CN=C1CN(O)C(c2ccccc2)=c2cc(Cl)ccc2=N1 [Chlordiazepoxide],-1.07
7,C[C@H]1CCC[C@H](O)CCCCCc2cc(O)cc(O)c2C(=O)O1 [Zeranol],-1.27
8,Oc1ccc2c3c1O[C@H]1[C@@H](O)CC[C@@]4(O)[C@@H](C2)N(CC2CCC2)CC[C@]314 [Nalbuphine],-0.56
9,OC1CCCCC1N1CCC(c2ccccc2)CC1 (stereo not given) [Vesamicol hydrochloride],-0.31
10,COc1cc2c(cc1OC)[C@@]13CCN4CC5=CCO[C@H]6CC(=O)N2[C@H]1[C@H]6[C@H]5C[C@H]43 [Brucine],0.05
11,C[C@]12CC[C@H](O)CC1=CC[C@@H]1[C@@H]2CC[C@]2(C)C(=O)CC[C@@H]12 [Dehydroepiandrosterone],3.07
12,CCCN1C[C@H](CSC)C[C@@H]2c3cccc4[nH]cc(c34)C[C@H]21 [Pergolide mesylate],-0.45
13,c1ccc2c(c1)Nc1ccccc1S2 [Phenothiazine],2.62
14,C[C@]12Cc3c[nH]nc3C[C@@H]1CC[C@@H]1[C@@H]2CC[C@@]2(C)[C@H]1CC[C@]2(C)O [Stanozolol],-0.39
15,C=C1C[C@@H]2[C@H](CC[C@]3(C)C(=O)CC[C@@H]23)[C@@]2(C)C=CC(=O)C=C12 [Exemestane],3.99
16,C[C@]12CC[C@H]3[C@@H](CCC4=CC(=O)CC[C@@]43C)[C@@H]1CC[C@@H]2O [Testosterone],-0.83
17,c1cncc([C@@H]2CCCN2)c1 [Nornicotine],-1.18
18,COc1cc(N)c(Cl)cc1C(=O)NC1CN2CCC1CC2 (stereo not given) [Zacopride],-2.43
19,CC(C)CC(N(C)C)C1(c2ccc(Cl)cc2)CCC1 (stereo not given) [Sibutramine hydrochloride],0.96
20,N=C(NCc1ccc(Cl)cc1)SCCCc1c[nH]cn1 [Clobenpropit],-0.07
21,CS(=O)(=O)Nc1ccc(Cc2noc(-c3ccc4[nH]cc(CCN)c4c3)n2)cc1,-0.76
22,FC(F)(F)c1cccc(N2CCNCC2)c1,8.84 (active)
23,C[C@]12CCC(=O)C=C1CC[C@@H]1[C@@H]2CC[C@@]2(C)[C@H]1CC[C@]2(C)O [Methyltestosterone],2.7
24,CC(O)(CS(=O)(=O)c1ccc(F)cc1)C(=O)Nc1ccc(C#N)c(C(F)(F)F)c1 (stereo not given) [Bicalutamide],-0.62
25,CC[C@@H]1C=CC=CC[C@H](C)[C@@H](O)[C@@H](C)C(=O)[C@H](C)[C@@H](O)[C@H](C)C(=O)[C@H](C)[C@@H](O)[C@H](C)C=CC(=O)O[C@H]2[C@@H](C)[C@@H](CC1)O[C@@]1(CC[C@@H](C)[C@@H](C[C@H](C)O)O1)[C@@H]2C [Oligomycin c],0.21
26,CNC1CC(c2ccc(Cl)c(Cl)c2)c2ccccc21 (stereo not given) [Indatraline],-0.83
27,C[C@]12CC[C@H]3[C@@H](CCC4=CC(=O)CC[C@@H]43)[C@@H]1CC[C@@H]2O [19-Nortestosterone],1.09
28,O=C1Nc2ccc(Cl)cc2C(c2ccccc2Cl)=NC1O (stereo not given) [Lorazepam],0.95
29,CN1C(=O)COc2c(C(=O)NC3CN4CCC3CC4)cc(Cl)cc21 (stereo not given) [Azasetron],1.08
30,COc1ccc(CCN)cc1OC [Homoveratrylamine],-1.74

# Same assay, conditions: stock concentration (mM, diluted 1:100): 10.1
row,SMILES,HIS4 meiotic recombination assay sensitivity score
1,C[C@]12C/C(=C/O)C(=O)C[C@@H]1CC[C@@H]1[C@@H]2CC[C@@]2(C)[C@H]1CC[C@]2(C)O [Oxymetholone],8.48 (active)
2,COc1ccc2[nH]cc(C3=CCNCC3)c2c1,3.92
3,C[C@]12CC[C@H](O)CC1=CC[C@@H]1[C@@H]2CC[C@@]2(C)[C@H]1CC[C@]2(C)O [Methylandrostenediol],-1.02
4,C[N+]1(CCC(C(N)=O)(c2ccccc2)c2ccccc2)CCCCC1 [Fenpiverinium bromide],-1.06

# Same assay, conditions: stock concentration (mM, diluted 1:100): 19.9
row,SMILES,HIS4 meiotic recombination assay sensitivity score
1,Cc1ccc(-c2nc3ccc(C)cn3c2CC(=O)N(C)C)cc1 [Zolpidem tartrate],0.04
